Screening data from PubChem BioAssay.
Shown are actives, neighbours in structure and some others; about 12% of the full set was active somewhere.
Sfp inh: blocks B. subtilis Sfp PPTase activity | AID 1490 | Biochemical Sfp PPTase activity, qHTS | Potency, µM, without a hit: largest response in the series, negative = inhibition, actives largely listed as inhibitors | Q9F4F7 | 310,000 compounds, 3.5% hits;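 note: the enzyme is Sfp with the accession as filed and its product quenches rhodamine fluorescence; 0% = enzyme reaction without inhibitor and -100% = no enzyme wells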
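Fluorescence-quenching assay: 15 nM Sfp-PPTase preincubated 15 min at room temperature with compound, then 5 uM rhodamine-CoA and 12.5 uM BHQ-2-labelled YbbR peptide added. Fluorescence (ex 525/em 598 nm) read at start and after 30 min; difference gives rate.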
G9a inh: blocks human histone lysine methyltransferase G9a | Q96KQ7 | G9a H3K9 monomethylation, AlphaScreen, 2 h | Potency, µM (series often up to 102 µM), without a hit: top-dose activity, negative = inhibition, actives largely listed as inhibitors | 350,000 compounds, 8.8% hits | AID 504332; note: % is set by controls: 0 for no effect and ±100 for the full control effect; nearly all actives have a fitted effect of over 75% in size
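Methyltransferase reactions run at room temperature for 2 h (20 nM enzyme, 500 nM biotin-H3K9 peptide, 20 uM SAM) after a 15 min compound preincubation; product detected by AlphaScreen beads and anti-H3K9me1 antibody.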
JMJD2A Tudor: blocks the human JMJD2A Tudor domain; AlphaScreen JMJD2A-Tudor / H3K4me3 peptide binding; O75164; 390,000 compounds, 4.4% hits; AID 504339; Potency, µM (series often up to 114 µM), for inactives: top-dose activity change, negative = inhibition, hits mostly inhibitors; note: % is set by controls: 0 for no effect and ±100 for the full control effect; nearly all actives have a fitted effect of over 50% in size
TDP1 inh: TDP1 (human) enzyme inhibition; Q9NUW8; recombinant TDP1, AlphaScreen DNA substrate cleavage; Potency, µM (series often up to 130 µM), without a hit: at the top dose activity change, negative = inhibition, most hits filed as inhibitors; 350,000 compounds, 0.28% hits; AID 485290; note: % is set by controls: 0 for no effect and ±100 for the full control effect; nearly all actives have a fitted effect of over 40% in size
Target sequence (Q9NUW8 whole entry, looked up): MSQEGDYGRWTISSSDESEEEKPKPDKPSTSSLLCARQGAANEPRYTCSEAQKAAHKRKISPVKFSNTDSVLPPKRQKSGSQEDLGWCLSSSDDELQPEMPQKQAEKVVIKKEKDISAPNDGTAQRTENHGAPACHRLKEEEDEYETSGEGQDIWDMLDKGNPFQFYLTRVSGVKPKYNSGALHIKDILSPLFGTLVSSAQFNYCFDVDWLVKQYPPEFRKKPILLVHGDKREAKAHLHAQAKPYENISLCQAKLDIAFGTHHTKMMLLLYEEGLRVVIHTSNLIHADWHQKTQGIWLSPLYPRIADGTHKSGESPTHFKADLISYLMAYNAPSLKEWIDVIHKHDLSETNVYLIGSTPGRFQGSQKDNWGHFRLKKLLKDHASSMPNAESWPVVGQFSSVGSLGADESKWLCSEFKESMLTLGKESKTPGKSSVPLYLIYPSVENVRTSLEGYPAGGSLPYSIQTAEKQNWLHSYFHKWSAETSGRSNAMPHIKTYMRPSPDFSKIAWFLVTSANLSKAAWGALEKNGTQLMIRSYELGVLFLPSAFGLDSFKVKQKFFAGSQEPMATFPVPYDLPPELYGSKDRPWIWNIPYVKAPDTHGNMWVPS
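AlphaScreen read-out: signal falls as enzyme removes the 3' tyrosine-FITC from a 5'-biotinylated DNA oligo (15 nM, 5 min, RT). Enzyme was E. coli-made recombinant Tdp1 at 1 nM, exposed to compound for 15 min beforehand; beads 10 ug/ml, 10 min.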
HP1b chromo inh: inhibitors of HP1-beta chromodomain binding to methylated histone tails. AlphaScreen HP1-beta / biotin-H3K9me3 peptide binding. 390,000 compounds, 0.56% hits. Potency, µM (doses to about 114 µM), for inactives: at the top dose activity change, negative = inhibition, usual class: inhibitors. P83916; note: nearly all actives have a fitted effect of over 70% in size
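AlphaScreen: HP1-beta (50 nM) preformed 30 min with biotin-H3(1-18)K9me3 peptide (50 nM) in PBS pH 7.4, 0.01% Tween-20. Compound added for 30 min at RT, then streptavidin donor/nickel chelate acceptor beads (10 ug/mL) for 30 min.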
BAZ2B block: blocks human BAZ2B; AlphaScreen BAZ2B-H3K14Ac peptide displacement; Potency, µM (highest dose often 114 µM), for the others: at the top dose activity change, negative = inhibition, hits mostly inhibitors; Q9UIF8; 360,000 compounds, 4.4% hits; note: % is set by controls: 0 for no effect and ±100 for the full control effect; nearly all actives have a fitted effect of over 60% in size
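BAZ2B 50 nM plus b-H3(5-23)K14Ac 50 nM, PBS pH 7.4/0.01% Tween-20, 30 min RT; compound added (max 110 uM), 30 min RT; streptavidin donor/Ni-chelate acceptor beads 10 ug/mL final, 20 min dark; AlphaScreen read.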
An asterisk follows results filed as active; [ ] = dose if it differs, or a comment. Calls come from the whole dose curve; as a rule, active = well fitted curve in the direction sought with a large enough effect; inconclusive = small, poorly fitted or top-dose-only effect, or another doubt; inactive = no such curve, though single readings can be large; an effect the other way counts as inactive or inconclusive. Potency is the fitted concentration of half-maximal effect.

`Cc1noc(NS(=O)(=O)c2ccc(NC(=O)c3ccc(N4C(=O)c5ccccc5C4=O)cc3)cc2)c1C` gave Sfp inh 19%, G9a inh 2%, JMJD2A Tudor -35%, TDP1 inh 50µM*, HP1b chromo inh -5% and BAZ2B block 50µM*.
Screening COc1cc(-c2nnc(SCC(=O)c3ccccc3)o2)cc(OC)c1OC returned Sfp inh 9%, G9a inh -40%, JMJD2A Tudor -14%, TDP1 inh -2%, HP1b chromo inh 5% and BAZ2B block -6%.
COC(=O)Cn1c(=O)c(=O)n(CC(=O)OC)c2ccccc21 was read as Sfp inh 17%, G9a inh 15%[59 µM], JMJD2A Tudor -31%, TDP1 inh 8%, HP1b chromo inh -8% and BAZ2B block -31%.
COc1cc(C(=O)O)ccc1O was read as Sfp inh 5%, G9a inh -6%, JMJD2A Tudor -16%, TDP1 inh 3%, HP1b chromo inh 27% and BAZ2B block -3%.
COc1ccc(F)cc1S(=O)(=O)N1CCCN(S(=O)(=O)c2cc(F)ccc2OC)CC1 was read as Sfp inh 16%, G9a inh 3%[12.7 µM], JMJD2A Tudor -11%[11.4 µM], TDP1 inh 2%, HP1b chromo inh -17% and BAZ2B block -20%.
`CC1=C(C)/C(=N\OC(=O)/C=C/c2ccccc2)C=CC1=O` gave Sfp inh 9%, G9a inh 1%, JMJD2A Tudor 18µM*, TDP1 inh 8%, HP1b chromo inh inconclusive and BAZ2B block -6%.
CC(C)(C)c1ccc(OCCC(=O)Nc2cccc(S(=O)(=O)N3CCCC3)c2)cc1 was read as G9a inh 3.5µM*, JMJD2A Tudor -15%, HP1b chromo inh 17% and BAZ2B block 4%.
`Nc1cc2nc3ccccc3oc-2cc1=O` gave Sfp inh 22µM*, JMJD2A Tudor inconclusive, TDP1 inh -8%, HP1b chromo inh -24% and BAZ2B block 45µM*.
Screening CCn1cc(C(=O)NCCN(C)C)c(=O)c2cc(F)c(N3CCN(C)CC3)cc21 returned Sfp inh -2%, G9a inh 50µM*, JMJD2A Tudor -9%, HP1b chromo inh 5% and BAZ2B block -1%.
For CCC[n+]1c(C)sc2c(OC)ccc(OC)c21 the results were Sfp inh 4µM*, G9a inh 25µM*, JMJD2A Tudor 16µM*, TDP1 inh 3%, HP1b chromo inh 40% and BAZ2B block 5%.
Screening CCOC(=O)COc1c(Cl)cc(/C=C2\N=C(C)OC2=O)cc1OC returned JMJD2A Tudor -25% and HP1b chromo inh -18%.
For CCCNC(=O)c1cnc(Sc2ncc(C(F)(F)F)cc2Cl)n1C the results were Sfp inh 16%, G9a inh 18%, JMJD2A Tudor -3%, TDP1 inh 2%, HP1b chromo inh 22% and BAZ2B block 50µM*.
`CCN1C(=O)/C(=C/C=C2\C=CN(CC)c3ccccc32)SC1=S` gave Sfp inh 45µM*, G9a inh 8.9µM*, JMJD2A Tudor inconclusive, TDP1 inh 5%, HP1b chromo inh 3.5µM* and BAZ2B block 2µM*.
For Cc1nn(C)c(C)c1NC(=O)COc1ccccc1C#N the results were JMJD2A Tudor -19%, TDP1 inh -1% and HP1b chromo inh 16%.
For Cc1cc(N2CCC(C(=O)Nc3ccc(Cl)cc3)CC2)n2nc(C)c(-c3ccc(Cl)cc3)c2n1 the results were G9a inh -6%[59 µM], JMJD2A Tudor -8%, TDP1 inh 1%, HP1b chromo inh 17% and BAZ2B block -4%.
For CC(=O)Nc1ccc(S(=O)(=O)N(CC(=O)NC2CC2)Cc2ccccc2)cc1 the results were JMJD2A Tudor -14%, TDP1 inh 2% and HP1b chromo inh 18%.
Screening COc1ccc(CNC(=O)c2cc3c(=O)n4cccc(C)c4nc3s2)cc1 returned G9a inh -1%[59 µM], JMJD2A Tudor -1%, TDP1 inh -1%, HP1b chromo inh 8% and BAZ2B block 2%.
